From PubChem
In the library only some 2.4% were active in any assay of this set; here they are far more common.
TRHR ag = qHTS for Small Molecule Agonists and Allosteric Enhancers of Human TRH Receptor: Primary Screen for Agonists; actives 0.18% (n = 360,000); Thyrotropin-releasing hormone receptor (Homo sapiens), P34981; AID 493084, 2011; TRHR cells, calcium flux fluo-8, FDSS agonist mode; activation, % at 2 µM; in the data active = activation above about 30%; note: 0% is about no effect
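In this calcium-flux screen, cells bearing human TRHR are dye-loaded with fluo-8, baselined for 10 cycles, then exposed to library compounds; positive kinetic calcium responses during the agonist phase mark hits, with TRH as control.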
GLP1R inv ag = qHTS of GLP-1 Receptor Inverse Agonists (Inhibition Mode); actives 1.6% (n = 410,000); Potency, µM (doses to about 38.3 µM), for inactives: top-dose activity change, negative = inhibition, hits mostly inhibitors; Glucagon-like peptide 1 receptor (Homo sapiens), P43220; HEK293 GLP-1R CRE-luciferase, luminescence, 24 h; GLP-1R form is constitutively active; note: potency is the fitted concentration of half-maximal effect; % is set by controls: 0 for no effect and ±100 for the full control effect; nearly all actives have a fitted effect of over 55% in size
Target sequence (P43220 whole entry, looked up): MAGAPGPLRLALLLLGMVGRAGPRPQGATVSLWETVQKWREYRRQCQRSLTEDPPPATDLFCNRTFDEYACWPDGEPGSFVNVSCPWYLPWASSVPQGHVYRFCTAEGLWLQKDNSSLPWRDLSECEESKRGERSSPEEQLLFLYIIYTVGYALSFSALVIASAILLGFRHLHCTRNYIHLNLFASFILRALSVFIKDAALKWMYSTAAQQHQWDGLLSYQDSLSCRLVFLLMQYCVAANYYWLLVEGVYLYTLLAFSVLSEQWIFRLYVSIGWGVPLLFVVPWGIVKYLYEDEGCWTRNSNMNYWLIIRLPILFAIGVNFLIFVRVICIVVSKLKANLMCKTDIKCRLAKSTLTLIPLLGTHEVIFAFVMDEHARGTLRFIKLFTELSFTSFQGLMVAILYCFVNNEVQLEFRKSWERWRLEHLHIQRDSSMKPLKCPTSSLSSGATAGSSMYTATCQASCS
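Cells are plated, allowed 12 hours at 37 deg C, then treated with compounds for 24 hr before luciferase detection reagent is added and luminescence is read after 12 min at room temperature. The HEK293 line carries constitutively active GLP-1R with a cAMP-responsive reporter.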
GLP1R ag = qHTS of GLP-1 Receptor Agonists | Glucagon-like peptide 1 receptor (Homo sapiens), P43220 | HEK293 GLP-1R CRE-luciferase, luminescence, 4-6 h; cells express a hypersensitive GLP-1R form | Potency, µM (titrated, usually from 45.6 µM), inactives show top-dose activation, most hits filed as activators | actives 0.007% (n = 380,000); note: potency is the fitted concentration of half-maximal effect; % of control where 0% means no effect
PTHR1 agonist = qHTS for PTHR1 Agonists: Primary Screen; actives 0.075% (n = 410,000); AID 743266, 2014; Potency, µM (doses to about 115 µM), without a hit: at the highest dose activation, hits mostly activators; Parathyroid hormone/parathyroid hormone-related peptide receptor (Homo sapiens), Q03431; HEK293 GP2 PTHR1 cells, GloSensor cAMP luminescence, 1 h; note: potency is the fitted concentration of half-maximal effect; nearly all actives have a fitted effect of over 55% in size
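HEK-293-derived GP2 cells expressing PTHR1 and a GloSensor cAMP reporter, 3,000/well, plated overnight, given luciferin plus IBMX (each 0.5 mM as added) for 1 h at 37 °C, then compound for 1 h at 37 °C. Luminescence was read after 15 min at room temperature.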
TRHR PAM = qHTS for Small Molecule Agonists and Allosteric Enhancers of Human TRH Receptor: Primary Screen for Enhancers | Thyrotropin-releasing hormone receptor (Homo sapiens), P34981 | TRHR cells, fluo-8 calcium fluorescence, EC20 TRH enhancement | enhancement, % at 2 µM | actives 0.66% (n = 360,000); in the data active = enhancement above about 30%; note: 0% is about no effect
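Enhancer read-out: after compound pinning and an initial kinetic agonist-mode read, an EC20 of TRH (10 nM final) was injected and fluo-8 calcium signal (Ex 480/Em 530) followed at 1 s/cycle for 100 cycles in TRHR-expressing cells.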
GLP1R cytotox = qHTS of GLP-1 Receptor Inverse Agonists: Cytotox Screen; HEK293 cAMP-luciferase reporter cells, luminescence, 24 h; actives 0.13% (n = 410,000); Potency, µM (titrated, usually from 38.3 µM), without a hit: at the top dose activity change, negative = inhibition, most hits filed as inhibitors; AID 624418, 2012;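 note: loss of luciferase light is scored as toxicity; potency is the fitted concentration of half-maximal effect; % is set by controls: 0 for no effect and ±100 for the full control effect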
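Seeding density was 200 cells/uL; after overnight-length (12 h) culture, 23 nL compounds went on for 24 h at 37 °C. Readout used a luciferase detection reagent, luminescence taken after 12 min at room temperature.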
Numbers without * were called inactive; i = inactive; ? = inconclusive; . = no result given; [ ] = another dose, or the depositor's remark. Unless noted, calls come from the whole dose curve; as a rule, active = well fitted curve in the direction sought with a large enough effect; inconclusive = small, poorly fitted or top-dose-only effect, or another doubt; inactive = no such curve, though single readings can be large; an effect the other way counts as inactive or inconclusive.

SMILES	TRHR ag	GLP1R inv ag	GLP1R ag	PTHR1 agonist	TRHR PAM	GLP1R cytotox
COc1cc2c3c(c1)c(N=NC(N)=S)c(O)n3C(C)(C)C=C2C	-0.1	?	29.1%	-9.5%	-10.6	0.891µM*
O=S(=O)(c1ccc(OCC2CO2)cc1)c1ccc(OCC2CO2)cc1 (configuration not stated)	0.2	10µM*	12.8%	-8.4%	-7.4	?
Cc1cccc(CN2CCC(C(=O)Nc3cccc(-c4cccc(F)c4)c3)CC2)n1	-0.1	10µM*	7.2%	-12.8%	0.1	?
N#C/C(N=Nc1ccccc1O)=N\Nc1ccccc1O	6.7	?	-16.8%	-41.4%	-4.2	10µM*
CN(C)CCCN(C(=O)c1ccc2c(c1)CCCC2)c1nc2ccc(Cl)cc2s1	1.4	5.01µM*	-47.3%	-5.7%	12.7	-25.2%
CC1=C(C(N)=O)C(c2ccc(Br)cc2)n2nc(CCCO)nc2N1 (configuration not stated)	0.9	-7.1%	-2.8%	i	-1.1	-7.9%
CCOC(=O)CC1C(=O)NCCN1c1nc2ccc(C)cn2c(=O)c1/C=C1\SC(=S)N(C(C)CC)C1=O (configuration not stated)	105.2*	.	.	.	13.3	.
CC1(C)CC(NC(=O)N2c3ccccc3Sc3ccccc32)CC(C)(C)N1	2.6	5.01µM*	0.8%	-24.5%	-18.4	?
O=C(CCCc1nc(-c2ccc(Cl)cc2)no1)NCc1ccco1	-0.5	-11.5%	.	i	3.7	-10.1%
COc1ccc(C(=O)Nc2nnc(C(C)C)s2)cc1OC	-0.2	38.9%	.	i	-2.9	0.9%
COC(=O)c1ccc(CNC(=O)c2ccc(OC)c(S(=O)(=O)NC3CC3)c2)cc1	.	11.6%	8.6%	i	.	5.7%
COC(=O)CN1C(=O)CC(C)(C)Sc2ccccc21	-0.1	-10.3%	-2.3%	1.8%	0.4	-10.4%
CC(=O)c1ccc(NC(=O)c2cnn3ccccc23)cc1	0.5	2.51µM*	-6.3%	-31.3%	5.1	-6.3%
CCN1CCSc2ccc(C(=O)NCc3ccccc3C)cc21	-0.9	?	-4.1%	-25.5%	-1.6	-1.6%
NC(=S)N/N=C/c1ccccc1OCCSc1ccc(Cl)cc1	-0.3	2.82µM*	-0.2%	-20.4%	-1.1	3.16µM*
N#C/C(=C/c1ccc(N2CCCCC2)o1)C(=O)Nc1ccc(Cl)cc1	164.6*	8.2%	-12.8%	-15.4%[57.5 µM]	0.4	-2.4%
Cc1cccc(N2CCN(CC(=O)Nc3ccc(S(=O)(=O)N4CCOCC4)cc3)CC2)c1C	0.6	11.2µM*	-4.3%	-30.3%	19.3	1.2%
CC1CCN(S(=O)(=O)c2ccc(NC(=O)CN3CCCC3)cc2)CC1	0.7	1.78µM*	9.5%	i	0.0	7.3%
O=C(Cn1c(=O)c(=O)n(Cc2ccccc2)c2ccc(Cl)cc21)Nc1ccc(F)cc1F	1.1	-0.3%	-2.2%	i	-3.9	-5.7%
CCc1ccc(NC(=O)Cc2cn(C)c3ccccc23)cc1	-0.3	10µM*	10.1%	?	3.8	9.8%
CN(C)c1ccc(NC(=O)CSc2nc3ccsc3c(=O)n2CCCCCC(=O)O)cc1	0.1	7.7%	.	13.5%	0.9	-5.9%
CC(OC(=O)c1cccs1)C(=O)NCc1ccc2c(c1)OCO2 (configuration not stated)	0.1	9.2%	1.0%	i	11.7	-0.2%
CCN1C(=O)N[C@@H](c2ccccc2)C1=O	.	.	6.2%[19.8 µM]	.	.	.
O=C(N/N=C/c1ccncc1)c1cc2ccccc2o1	0.5	1.3%	13.4%	i	-1.4	-1.1%
CC(C)(C)OC(=O)N(CCc1ccccc1)Cc1cccc(OCc2cccc(NC(=O)C3CCCC3)c2)c1	.	10µM*	18.1%	-2.5%	.	-11.1%
SMILES	TRHR ag	GLP1R inv ag	GLP1R ag	PTHR1 agonist	TRHR PAM	GLP1R cytotox
COc1cccc(NC(=O)Cc2c(O)c3ccccc3[nH]c2=O)c1	1.1	-20.0%	-6.5%	-12.1%[57.5 µM]	30.6*	-1.1%
CC1=Nc2nc(N3CCCCCC3)c(C#N)c3c4c(nc(c23)N1)N(c1ccc2ccccc2c1)C(=O)C4	.	0.501µM*	-6.4%	i	.	4.5%
Cc1ccc(C)c(NC(=O)c2oc(=O)c3ccccc3c2-c2ccccc2)c1	0.9	?	0.5%	-14.6%	12.7	-10.4%
Cc1ccc(C(c2nnnn2Cc2ccccc2)N2CCN(Cc3ccccc3)CC2)cc1 (configuration not stated)	0.7	10µM*	-8.9%	i	1.5	-24.5%
O=C(c1cccc(Cl)c1)N1CCC(=O)N(C(COCc2cccc(Cl)c2)Cc2ccccc2)CC1 (configuration not stated)	0.0	4.3%	9.9%	-24.8%	0.1	-5.4%
CCOC(=O)C[C@H]1c2cc(F)ccc2S(=O)(=O)N1C(C)C	.	-4.0%	-1.8%	-22.6%	.	3.8%
Cc1ccc(NC(=S)N/N=C2/CCCCc3ccccc32)cc1	-0.5	3.55µM*	13.3%	i	-3.0	4.6%
O=S(=O)(NCc1ccco1)c1cccc(S(=O)(=O)N2CCCCC2)c1	0.1	?	-5.8%	-37.4%[57.5 µM]	31.9*	-8.0%
CC(C)c1ccc(NC(=O)c2cc3sc(Cl)cc3n2C)cc1	-0.4	-28.5%	.	-2.9%	7.7	0.0%
N#Cc1c(N)n(CCNC(=O)c2cccs2)c2nc3ccccc3nc12	0.4	51.3%	14.7%	-1.6%[57.5 µM]	1.5	i
CN(C)c1ccc(/C=C/c2ccc3ccccc3n2)cc1	38.2*	-74.5%	-5.6%	-43.1%	15.9	274.1%
O=C(Nc1cc(F)ccc1F)c1ccc2c(c1)nnn2C1CCCC1	-0.4	-0.3%	.	-20.6%	-1.3	-17.5%
O=C(O)CC1SC(=Nc2ccc(O)cc2)NC1=O (configuration not stated)	-0.2	8.8%	-3.0%	-8.3%	2.4	-9.8%
C1CCC(Nc2nc3nonc3nc2N2CCSCC2)C1	-0.3	5.1%	11.4%	2.6%	31.7*	4.7%
